The target of one assay is T1, ERF (Homo sapiens, UniProt P50548 1-548).
T1 sequence: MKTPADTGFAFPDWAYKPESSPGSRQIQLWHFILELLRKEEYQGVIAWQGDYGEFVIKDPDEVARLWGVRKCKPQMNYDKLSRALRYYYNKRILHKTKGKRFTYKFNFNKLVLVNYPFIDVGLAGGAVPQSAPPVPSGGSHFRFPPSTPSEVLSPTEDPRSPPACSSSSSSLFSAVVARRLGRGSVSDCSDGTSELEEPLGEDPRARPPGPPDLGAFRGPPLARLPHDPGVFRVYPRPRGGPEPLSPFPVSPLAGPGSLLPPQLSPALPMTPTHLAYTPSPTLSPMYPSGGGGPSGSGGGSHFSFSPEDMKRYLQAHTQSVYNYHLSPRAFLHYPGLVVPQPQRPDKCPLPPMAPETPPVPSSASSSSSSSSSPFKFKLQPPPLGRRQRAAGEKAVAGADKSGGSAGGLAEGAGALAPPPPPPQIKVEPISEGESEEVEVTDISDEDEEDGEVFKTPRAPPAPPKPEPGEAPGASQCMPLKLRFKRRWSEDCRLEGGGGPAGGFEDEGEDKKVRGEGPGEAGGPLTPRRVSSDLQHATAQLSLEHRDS
The assay is described as follows: DAPPL (digital affinity profiling via proximity ligation, sequencing); 10 mM Tris-HCl pH 7.5, 50 mM NaCl, 1 mM DTT, 4% glycerol, room temperature, 30 min; GST-TFs on glutathione beads, 16-mer random dsDNA library, 0.1% formaldehyde crosslink after washing; high values mean tight binding. The note with it: protein: recombinant; tags: N-terminal GST; dsDNA, one strand shown. In a few lines: (§1)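 A tag-only sample was pooled with DNA-barcoded human transcription factors that had been expressed in yeast as GST fusions and captured on glutathione beads. The pools were incubated for 30 min at room temperature with 200 nmole of a random double-stranded 16-mer DNA library in Tris/NaCl/DTT/glycerol buffer, then washed, crosslinked with 0.1% formaldehyde, proximity-ligated (BsaI/T4 ligase, 1 h, 37 °C), PCR-amplified and sequenced on an Illumina NextSeq500. Binding signal is each hexamer's read frequency for a factor divided by its frequency for the tag-only sample.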
As to AATCAC, the binding signal is 1.05 fold enrichment (6-mer frequency, TF over GST control).

Consider CCGTTT, for which the binding signal is 1.33 fold enrichment (6-mer frequency, TF over GST control).

Regarding CCTGCT, the binding signal is 1.53 fold enrichment (6-mer frequency, TF over GST control).

As to TAGCAC, the binding signal is 1.33 fold enrichment (6-mer frequency, TF over GST control).

As for ACAGCT, the binding signal was 1.24 fold enrichment (6-mer frequency, TF over GST control).

On to ACGCTA, for which the binding signal is 1.2 fold enrichment (6-mer frequency, TF over GST control).

Turning to TGCCTC, the binding signal is 1.4 fold enrichment (6-mer frequency, TF over GST control).

On to TCCCAT, for which the binding signal was 1.4 fold enrichment (6-mer frequency, TF over GST control).

On to TTCGGT, for which the binding signal is 1.18 fold enrichment (6-mer frequency, TF over GST control).

In the case of AAGTAA, the binding signal was 1.27 fold enrichment (6-mer frequency, TF over GST control).

Take TGTCTT: the binding signal is 1.28 fold enrichment (6-mer frequency, TF over GST control).

Turning to CTCGTC, the binding signal is 1.4 fold enrichment (6-mer frequency, TF over GST control).

Consider GACTCT, for which the binding signal is 1.58 fold enrichment (6-mer frequency, TF over GST control).

As to CAATTT, the binding signal was 1.36 fold enrichment (6-mer frequency, TF over GST control).

AACTGC: the binding signal is 1.22 fold enrichment (6-mer frequency, TF over GST control).

As to TGCTTT, the binding signal is 1.29 fold enrichment (6-mer frequency, TF over GST control).

CGTATT: the binding signal is 1.08 fold enrichment (6-mer frequency, TF over GST control).

Take CTTGGT: the binding signal is 1.34 fold enrichment (6-mer frequency, TF over GST control).

Regarding CCCTTA, the binding signal is 1.32 fold enrichment (6-mer frequency, TF over GST control).

AACTAG: the binding signal was 1.16 fold enrichment (6-mer frequency, TF over GST control).

Consider TATATT, for which the binding signal was 1.43 fold enrichment (6-mer frequency, TF over GST control).

Regarding AGGTCT, the binding signal is 1.26 fold enrichment (6-mer frequency, TF over GST control).

For TAATTC, the binding signal is 1.29 fold enrichment (6-mer frequency, TF over GST control).

With ATCCGC, the binding signal was 1.71 fold enrichment (6-mer frequency, TF over GST control).

For CCTATC, the binding signal was 1.17 fold enrichment (6-mer frequency, TF over GST control).

In the case of GTTTCT, the binding signal was 1.24 fold enrichment (6-mer frequency, TF over GST control).

As for TCCAAC, the binding signal was 1.2 fold enrichment (6-mer frequency, TF over GST control).

Consider TCCGTA, for which the binding signal is 1.43 fold enrichment (6-mer frequency, TF over GST control).

Turning to CCTTGA, the binding signal is 1.27 fold enrichment (6-mer frequency, TF over GST control).

As to TCCTGC, the binding signal was 1.43 fold enrichment (6-mer frequency, TF over GST control).

On to TTACTC, for which the binding signal is 1.27 fold enrichment (6-mer frequency, TF over GST control).

On to TTTGCC, for which the binding signal was 1.31 fold enrichment (6-mer frequency, TF over GST control).

As to TACAGA, the binding signal was 1.13 fold enrichment (6-mer frequency, TF over GST control).

Consider TGTTTT, for which the binding signal is 1.26 fold enrichment (6-mer frequency, TF over GST control).

Consider AAGTAT, for which the binding signal is 1.38 fold enrichment (6-mer frequency, TF over GST control).

ACTTTC: the binding signal was 1.63 fold enrichment (6-mer frequency, TF over GST control).

Take TATACA: the binding signal is 1.34 fold enrichment (6-mer frequency, TF over GST control).

Take ATTTAA: the binding signal was 1.21 fold enrichment (6-mer frequency, TF over GST control).

Turning to CACGAT, the binding signal is 1.29 fold enrichment (6-mer frequency, TF over GST control).

As for AACAAT, the binding signal is 1.31 fold enrichment (6-mer frequency, TF over GST control).

Another assay addresses T2, ETV3L (Homo sapiens, UniProt Q6ZN32 1-361).
T2 sequence: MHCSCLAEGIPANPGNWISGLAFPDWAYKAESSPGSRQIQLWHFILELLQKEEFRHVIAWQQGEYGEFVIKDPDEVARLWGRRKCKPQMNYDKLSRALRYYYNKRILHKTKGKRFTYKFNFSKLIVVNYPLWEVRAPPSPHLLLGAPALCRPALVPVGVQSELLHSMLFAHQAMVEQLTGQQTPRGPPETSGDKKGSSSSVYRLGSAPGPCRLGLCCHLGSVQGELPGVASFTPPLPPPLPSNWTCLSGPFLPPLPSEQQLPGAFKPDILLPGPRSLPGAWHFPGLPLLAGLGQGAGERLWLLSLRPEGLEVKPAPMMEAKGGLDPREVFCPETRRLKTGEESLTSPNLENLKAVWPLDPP
The assay is described as above. The note with it: protein: recombinant; tags: N-terminal GST; dsDNA, one strand shown. The essentials:
as §1
As for AATCAC, the binding signal was 1.12 fold enrichment (6-mer frequency, TF over GST control).

Regarding CCGTTT, the binding signal is 1.45 fold enrichment (6-mer frequency, TF over GST control).

With CCTGCT, the binding signal is 1.65 fold enrichment (6-mer frequency, TF over GST control).

Turning to TAGCAC, the binding signal was 1.21 fold enrichment (6-mer frequency, TF over GST control).

Regarding ACAGCT, the binding signal was 1.19 fold enrichment (6-mer frequency, TF over GST control).

ACGCTA: the binding signal was 1.12 fold enrichment (6-mer frequency, TF over GST control).

For the sequence TGCCTC, the binding signal is 1.32 fold enrichment (6-mer frequency, TF over GST control).

As to TCCCAT, the binding signal is 1.38 fold enrichment (6-mer frequency, TF over GST control).

Regarding TTCGGT, the binding signal was 1.11 fold enrichment (6-mer frequency, TF over GST control).

Take AAGTAA: the binding signal was 1.31 fold enrichment (6-mer frequency, TF over GST control).

Turning to TGTCTT, the binding signal is 1.32 fold enrichment (6-mer frequency, TF over GST control).

In the case of CTCGTC, the binding signal is 1.24 fold enrichment (6-mer frequency, TF over GST control).

On to GACTCT, for which the binding signal is 1.32 fold enrichment (6-mer frequency, TF over GST control).

Take CAATTT: the binding signal was 1.33 fold enrichment (6-mer frequency, TF over GST control).

Consider AACTGC, for which the binding signal was 1.37 fold enrichment (6-mer frequency, TF over GST control).

TGCTTT: the binding signal is 1.11 fold enrichment (6-mer frequency, TF over GST control).

CGTATT: the binding signal is 1.09 fold enrichment (6-mer frequency, TF over GST control).

Regarding CTTGGT, the binding signal is 1.47 fold enrichment (6-mer frequency, TF over GST control).

In the case of CCCTTA, the binding signal was 1.41 fold enrichment (6-mer frequency, TF over GST control).

As for AACTAG, the binding signal is 1.09 fold enrichment (6-mer frequency, TF over GST control).

As to TATATT, the binding signal is 1.5 fold enrichment (6-mer frequency, TF over GST control).

Take AGGTCT: the binding signal is 1.14 fold enrichment (6-mer frequency, TF over GST control).

TAATTC: the binding signal was 1.38 fold enrichment (6-mer frequency, TF over GST control).

On to ATCCGC, for which the binding signal is 1.84 fold enrichment (6-mer frequency, TF over GST control).

Regarding CCTATC, the binding signal is 1.22 fold enrichment (6-mer frequency, TF over GST control).

As for GTTTCT, the binding signal is 1.33 fold enrichment (6-mer frequency, TF over GST control).

Take TCCAAC: the binding signal is 1.18 fold enrichment (6-mer frequency, TF over GST control).

For TCCGTA, the binding signal was 1.53 fold enrichment (6-mer frequency, TF over GST control).

Take CCTTGA: the binding signal was 1.17 fold enrichment (6-mer frequency, TF over GST control).

As for TCCTGC, the binding signal was 1.71 fold enrichment (6-mer frequency, TF over GST control).

As for TTACTC, the binding signal was 1.15 fold enrichment (6-mer frequency, TF over GST control).

Consider TTTGCC, for which the binding signal is 1.2 fold enrichment (6-mer frequency, TF over GST control).

For TACAGA, the binding signal is 1.04 fold enrichment (6-mer frequency, TF over GST control).

Consider TGTTTT, for which the binding signal was 1.37 fold enrichment (6-mer frequency, TF over GST control).

AAGTAT: the binding signal was 1.47 fold enrichment (6-mer frequency, TF over GST control).

On to ACTTTC, for which the binding signal is 1.59 fold enrichment (6-mer frequency, TF over GST control).

As to TATACA, the binding signal is 1.3 fold enrichment (6-mer frequency, TF over GST control).

As to ATTTAA, the binding signal is 1.19 fold enrichment (6-mer frequency, TF over GST control).

Turning to CACGAT, the binding signal was 1.23 fold enrichment (6-mer frequency, TF over GST control).

On to AACAAT, for which the binding signal was 1.26 fold enrichment (6-mer frequency, TF over GST control).

Another assay deals with T3, ETS2 (Homo sapiens, UniProt P15036 1-469).
T3 sequence: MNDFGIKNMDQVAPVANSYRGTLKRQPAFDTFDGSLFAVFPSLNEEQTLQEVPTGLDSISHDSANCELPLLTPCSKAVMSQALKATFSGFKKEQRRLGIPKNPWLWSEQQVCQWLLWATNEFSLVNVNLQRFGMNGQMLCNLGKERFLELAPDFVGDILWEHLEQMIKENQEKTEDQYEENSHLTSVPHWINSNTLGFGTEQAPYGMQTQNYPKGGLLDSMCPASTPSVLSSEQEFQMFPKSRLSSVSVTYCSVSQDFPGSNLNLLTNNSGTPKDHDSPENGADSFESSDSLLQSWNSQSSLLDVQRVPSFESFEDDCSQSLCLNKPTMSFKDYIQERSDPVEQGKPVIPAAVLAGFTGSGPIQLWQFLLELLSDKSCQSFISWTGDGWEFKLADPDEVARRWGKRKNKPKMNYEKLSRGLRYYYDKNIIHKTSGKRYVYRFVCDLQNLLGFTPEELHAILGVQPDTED
The description is as above. Conditions: protein: recombinant; tags: N-terminal GST; dsDNA, one strand shown. The essentials:
as §1
Consider AATCAC, for which the binding signal is 1.06 fold enrichment (6-mer frequency, TF over GST control).

Regarding CCGTTT, the binding signal is 1.4 fold enrichment (6-mer frequency, TF over GST control).

On to CCTGCT, for which the binding signal was 1.62 fold enrichment (6-mer frequency, TF over GST control).

On to TAGCAC, for which the binding signal is 1.15 fold enrichment (6-mer frequency, TF over GST control).

Turning to ACAGCT, the binding signal is 1.12 fold enrichment (6-mer frequency, TF over GST control).

Consider ACGCTA, for which the binding signal was 1.01 fold enrichment (6-mer frequency, TF over GST control).

As for TGCCTC, the binding signal was 1.22 fold enrichment (6-mer frequency, TF over GST control).

For TCCCAT, the binding signal is 1.4 fold enrichment (6-mer frequency, TF over GST control).

With TTCGGT, the binding signal was 1.16 fold enrichment (6-mer frequency, TF over GST control).

Take AAGTAA: the binding signal was 1.27 fold enrichment (6-mer frequency, TF over GST control).

With TGTCTT, the binding signal was 1.28 fold enrichment (6-mer frequency, TF over GST control).

Take CTCGTC: the binding signal is 1.46 fold enrichment (6-mer frequency, TF over GST control).

GACTCT: the binding signal is 1.36 fold enrichment (6-mer frequency, TF over GST control).

On to CAATTT, for which the binding signal was 1.28 fold enrichment (6-mer frequency, TF over GST control).

Turning to AACTGC, the binding signal is 1.3 fold enrichment (6-mer frequency, TF over GST control).

As for TGCTTT, the binding signal is 1.07 fold enrichment (6-mer frequency, TF over GST control).

Consider CGTATT, for which the binding signal is 1.18 fold enrichment (6-mer frequency, TF over GST control).

With CTTGGT, the binding signal was 1.45 fold enrichment (6-mer frequency, TF over GST control).

For CCCTTA, the binding signal was 1.34 fold enrichment (6-mer frequency, TF over GST control).

Consider AACTAG, for which the binding signal was 1.11 fold enrichment (6-mer frequency, TF over GST control).

For the origin of these results see publication PMC7862700, “An all-to-all approach to the identification of sequence-specific readers for epigenetic DNA modifications on cytosine”.
